Assay results reported in PubChem BioAssay AID1159580 (chemical genetic matrix, 2015).
Hit rate of the full screen: of about 5,500 compounds, about 2,000 (36%) were called active. About 18% were inconclusive and are not listed. Rule as the data show it: active = normalized growth mostly below about 0.91 (no sharp cut-off); inconclusive = no clear call, values can overlap the other calls; inactive = mostly above about 0.92. Some of the results follow.

Test: chemical genetic growth profiling, strain panel (AID 1159580);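 also: tested at 20 µM; growth read once vehicle control cultures reached saturation at 30 °C; 1 = growth at the plate median or of vehicle wells; lower values mean less growth of the strain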
Settings: S. cerevisiae deletion strains, growth OD

Measured: normalized growth

CC(=O)NBr
inactive: locus YAL013W, strain DEP1, hits give low values 1.02 | locus YAL040C, strain CLN3, hits give low values 0.995 | locus YDR363W, strain ESC2, hits give low values 1.01 | locus YER002W, strain NOP16, hits give low values 1.01 | locus YGR078C, strain PAC10, hits give low values 1.01 | locus YMR263W, strain SAP30, hits give low values 1 | locus YNL128W, strain TEP1, hits give low values 1.01 | locus YNL175C, strain NOP13, hits give low values 1.01 | locus YNL197C, strain WHI3, hits give low values 0.997 | locus YNL224C, strain SQS1, hits give low values 1.01 | locus YOR083W, strain WHI5 (second series), hits give low values 1.01 | locus YPL055C, strain LGE1, hits give low values 0.999
